Our source for the Potency values is PubChem BioAssay (NCATS).

The target in assay [1] is Peptidyl-prolyl cis-trans isomerase NIMA-interacting 1 (Homo sapiens) (UniProt Q13526). As to the kind of experiment: qHTS Validation Assay to Find Inhibitors of Pin1 (AID 504536; active = well fitted inhibition curve with a large enough effect in the polarisation, with a control signal flat, not every such curve was filed as active; the % refers to the polarisation; note: potency is the fitted concentration of half-maximal effect). An outline of the steps:
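Fluorescence polarization competition: compounds (titration) displace HiFluor-488-labeled Pin1-1b peptide from Pin1 (0.3 uM final) in pH 7.5 HEPES buffer with DTT, 10 min at room temperature; %Activity normalized to no-enzyme wells, curves fitted.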
A general note: qHTS replaces the single test concentration by a dilution series.

Assay [2] addresses Phosphoglycerate kinase, glycosomal (Trypanosoma brucei brucei) (UniProt P07378). As to the kind of experiment: qHTS Validation Assay to Find Inhibitors of Phosphoglycerate Kinase (AID 504547). Note: potency is the fitted concentration of half-maximal effect. An outline of the steps: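 Substrate/PGK mix plus compound; reaction started with GAPDH (100nM final) to form 1,3-BPG; 60 min RT; Kinase-Glo Plus 10 min; luminescence. TEA 100mM pH 7.6, MgCl2 5mM, Tween-20 0.01%.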

The target in assay [3] is phosphoglycerate mutase (Leishmania major) (UniProt Q4Q090). As to the kind of experiment: qHTS Validation Assay to Find Inhibitors of Phosphoglycerate Mutase (AID 504548). Note: series mostly up to about 58 µM. The settings on record: Potency: inhibition qHTS. An outline of the steps:
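Luminescent end-point read-out via Kinase-GloPlus after a 10-minute development. Reaction: 1.25nM Leishmania major PGAM with substrate and compound, 45 minutes at room temperature in TEA buffer (pH 7.6) with MgCl2 and Tween-20.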

The target in assay [4] is Ubiquitin carboxyl-terminal hydrolase 1 (Homo sapiens) (UniProt O94782). As to the kind of experiment: Inhibitors of USP1/UAF1: Pilot qHTS (AID 504865). Note: nearly all actives have a fitted effect of over 35% in size. Note: potency is the fitted concentration of half-maximal effect. An outline of the steps: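 In 50mM HEPES pH 7.8 containing 0.5mM EDTA, 1mM TCEP, 0.1 mg/ml BSA and 0.01% Tween-20, 1nM USP1/UAF1 is exposed to compound for 15 min, then Ub-Rho (150nM final) is added and fluorescence is read over time.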

Assay [5] is described as follows: qHTS for Inhibitors of ATXN expression: Validation (AID 588378). Note: series mostly up to about 57 µM; nearly all actives have a fitted effect of over 75% in size. An outline of the steps:
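Compounds were pinned onto attached HEK293 cells carrying an ATXN2-firefly luciferase construct and incubated 24 hrs at 37 degrees C. Each well then received a fluorescent viability reagent followed by luciferase substrate for end-point luminescence.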

The structures appear in SMILES notation. Results filed as inconclusive are left out. Active and inactive are the calls of the source. Unless noted, calls come from the whole dose curve; as a rule, active = well fitted curve in the direction sought with a large enough effect; inconclusive = small, poorly fitted or top-dose-only effect, or another doubt; inactive = no such curve, though single readings can be large; an effect the other way counts as inactive or inconclusive.

Chain of Peptidyl-prolyl cis-trans isomerase NIMA-interacting 1 (Homo sapiens) (Q13526 whole entry, looked up): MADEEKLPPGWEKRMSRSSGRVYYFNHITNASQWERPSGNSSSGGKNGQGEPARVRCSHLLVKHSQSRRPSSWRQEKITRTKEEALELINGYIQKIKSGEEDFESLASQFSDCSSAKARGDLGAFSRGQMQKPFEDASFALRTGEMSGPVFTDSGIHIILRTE
Chain of phosphoglycerate mutase (Leishmania major) (Q4Q090 1-553): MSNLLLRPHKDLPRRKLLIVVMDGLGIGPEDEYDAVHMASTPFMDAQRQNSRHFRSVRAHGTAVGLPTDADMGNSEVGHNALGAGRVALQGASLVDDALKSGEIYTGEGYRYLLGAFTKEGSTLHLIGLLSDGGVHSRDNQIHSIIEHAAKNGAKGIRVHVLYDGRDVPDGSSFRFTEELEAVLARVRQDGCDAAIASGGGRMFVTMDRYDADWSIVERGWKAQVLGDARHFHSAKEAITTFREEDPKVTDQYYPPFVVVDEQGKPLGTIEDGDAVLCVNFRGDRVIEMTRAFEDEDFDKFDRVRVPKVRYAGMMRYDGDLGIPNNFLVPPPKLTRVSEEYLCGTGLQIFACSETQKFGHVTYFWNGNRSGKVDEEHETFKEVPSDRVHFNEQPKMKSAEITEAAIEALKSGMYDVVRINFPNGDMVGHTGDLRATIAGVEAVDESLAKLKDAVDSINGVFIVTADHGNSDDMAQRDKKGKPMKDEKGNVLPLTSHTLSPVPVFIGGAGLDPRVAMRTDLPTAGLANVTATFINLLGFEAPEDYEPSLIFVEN
Chain of Phosphoglycerate kinase, glycosomal (Trypanosoma brucei brucei) (P07378 whole entry, looked up): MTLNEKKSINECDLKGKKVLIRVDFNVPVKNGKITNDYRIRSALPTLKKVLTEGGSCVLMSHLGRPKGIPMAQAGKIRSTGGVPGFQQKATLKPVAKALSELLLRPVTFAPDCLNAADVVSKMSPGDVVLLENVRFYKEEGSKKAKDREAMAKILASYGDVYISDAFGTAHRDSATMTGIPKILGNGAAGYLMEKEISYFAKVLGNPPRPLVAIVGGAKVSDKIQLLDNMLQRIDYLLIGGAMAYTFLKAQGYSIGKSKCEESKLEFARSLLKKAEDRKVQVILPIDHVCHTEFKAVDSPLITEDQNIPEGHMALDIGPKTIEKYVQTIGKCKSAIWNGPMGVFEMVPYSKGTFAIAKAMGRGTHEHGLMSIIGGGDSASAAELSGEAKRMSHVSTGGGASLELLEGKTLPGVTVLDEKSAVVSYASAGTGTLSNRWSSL
Chain of Ubiquitin carboxyl-terminal hydrolase 1 (Homo sapiens) (O94782 whole entry, looked up): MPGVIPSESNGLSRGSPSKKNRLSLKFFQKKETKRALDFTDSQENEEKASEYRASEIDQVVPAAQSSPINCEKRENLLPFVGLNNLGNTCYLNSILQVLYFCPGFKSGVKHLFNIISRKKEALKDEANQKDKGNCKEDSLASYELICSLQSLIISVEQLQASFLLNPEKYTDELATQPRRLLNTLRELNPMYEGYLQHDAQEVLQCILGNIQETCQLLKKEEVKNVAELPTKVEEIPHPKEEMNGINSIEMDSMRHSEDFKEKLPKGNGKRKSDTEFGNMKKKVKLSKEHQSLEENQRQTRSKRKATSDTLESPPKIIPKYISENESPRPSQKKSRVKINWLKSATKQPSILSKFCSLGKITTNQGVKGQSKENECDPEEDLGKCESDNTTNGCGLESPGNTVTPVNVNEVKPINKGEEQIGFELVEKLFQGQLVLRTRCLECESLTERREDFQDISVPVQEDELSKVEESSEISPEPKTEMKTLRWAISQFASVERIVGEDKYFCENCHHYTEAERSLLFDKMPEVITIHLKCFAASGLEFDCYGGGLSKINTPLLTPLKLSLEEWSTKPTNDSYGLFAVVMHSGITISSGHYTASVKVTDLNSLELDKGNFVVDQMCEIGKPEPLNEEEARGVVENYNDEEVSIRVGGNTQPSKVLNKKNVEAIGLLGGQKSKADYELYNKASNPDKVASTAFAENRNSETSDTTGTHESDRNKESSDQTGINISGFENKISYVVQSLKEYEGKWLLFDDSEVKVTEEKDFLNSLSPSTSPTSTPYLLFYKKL

As to `OCC1O[C@H](O)C(Cl)C(O)C1O` (some centres undefined), the Potency result in assay [1], in assay [2], in assay [3], in assay [4] and in assay [5] was “inactive” throughout.
`Nc1ncnc2c1c(I)cn2[C@@H]1C[C@H](N)[C@@H](O)[C@H]1O`: the Potency result in assay [2], in assay [3] and in assay [4] was “inactive” each time.
For `CCOC(=O)N1CCN(/[N+]([O-])=N/Oc2ccc([N+](=O)[O-])cc2[N+](=O)[O-])CC1`, the Potency entry in assay [1], in assay [2], in assay [3] and in assay [5] was “inactive” in each case.
Turning to `NCC1OC(O[C@H]2[C@H](O)[C@@H](OC3C(O)C(N)CC(N)C3OC3OC(CO)C(O)C(O)C3N)O[C@@H]2CO)C(N)C(O)C1O` (some centres undefined), the Potency entry in assay [1], in assay [2], in assay [3] and in assay [5] was “inactive” each time.
As for `N#C/C(=C\c1ccc(-c2cc(Cl)ccc2Cl)o1)C(=O)Nc1cccc2ncccc12`, the Potency entry in assay [2] and in assay [3] was “inactive” throughout. In addition, the Potency in assay [4] is 15.8 µM (active).
Consider `N#C/C(=C\c1ccc(O)c(O)c1)C(=O)c1ccc(O)c(O)c1`, for which the Potency in assay [1] is 1.69 µM (active); in assay [2], 0.757 µM (active). Besides, the Potency result in assay [4] and in assay [5] was “inactive” in each case.
In the case of `NCCSSCCN`, the Potency result in assay [2], in assay [3] and in assay [4] was “inactive” throughout.
Turning to `O=C(/C=C/c1ccc(O)cc1)c1ccc(O)cc1O`, the Potency result in assay [1], in assay [2] and in assay [5] was “inactive” in each case. Besides, in assay [4], the Potency is 79.4 µM (active).
In the case of `CCCCCCCCCCCCCCCC(=O)OC(CC(=O)O)C[N+](C)(C)C` (centres undefined), the Potency entry in assay [2] and in assay [3] was “inactive” throughout. Besides, the Potency in assay [4] was 50.1 µM (active).
For `COc1cc(OC)c(/C=C2/C(=O)Nc3ccccc32)c(OC)c1`, the Potency entry in assay [2], in assay [3] and in assay [4] was “inactive” throughout.
For `CCCCCC(O)c1cccc(OCc2ccc3ccccc3n2)c1` (centres undefined), the Potency entry in assay [2] and in assay [3] was “inactive” throughout.
`CN=c1nc(-c2ccccc2)n(-c2ccccc2)s1`: the Potency result in assay [1], in assay [2] and in assay [4] was “inactive” each time.
In the case of `CN1[C@@H](CC(=O)c2ccccc2)CCC[C@H]1C[C@H](O)c1ccccc1`, the Potency result in assay [2], in assay [3] and in assay [4] was “inactive” throughout.
